Whole data set: some 8,300 sequences, median “log2 fold change of degron read counts, EGFP-low vs EGFP+ sorted cells (limma voom), compound-induced degradation” near -1.1, cut for the highest 2% near 3.2. For the sample, the highest values were picked, then their nearest neighbours and some sequences at random.
Biological target: T1, CRBN, Q96SW2
T1 chain: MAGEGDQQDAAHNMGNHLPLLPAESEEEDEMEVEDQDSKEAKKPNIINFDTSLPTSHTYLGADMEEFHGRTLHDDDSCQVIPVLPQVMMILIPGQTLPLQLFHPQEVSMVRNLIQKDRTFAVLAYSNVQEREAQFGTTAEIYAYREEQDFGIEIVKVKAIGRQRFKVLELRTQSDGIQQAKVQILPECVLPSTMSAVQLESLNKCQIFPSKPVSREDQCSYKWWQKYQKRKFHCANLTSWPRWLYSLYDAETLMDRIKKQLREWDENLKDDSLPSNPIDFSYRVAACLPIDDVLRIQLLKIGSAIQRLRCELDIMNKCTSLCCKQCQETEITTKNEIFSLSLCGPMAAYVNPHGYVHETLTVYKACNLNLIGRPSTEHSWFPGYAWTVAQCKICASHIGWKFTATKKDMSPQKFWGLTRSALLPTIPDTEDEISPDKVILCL
Assay: log2 fold change of degron read counts, EGFP-low vs EGFP+ sorted cells (limma voom), compound-induced degradation; higher = more compound-induced degradation of the degron-EGFP fusion; degrons are variants of IKZF1/3 zinc finger 2; compound dose not given here
Conditions: Jurkat, 18 h

[1] = compound: compound 19 (5-tert-butyl-thalidomide)
[2] = compound: compound 22 (5-morpholino-thalidomide)
[3] = compound: compound 33 (diphenyl IMiD analogue)
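Note: pooled lentiviral library of zinc finger degron-EGFP fusions in mCherry-positive Jurkat cells, FACS-sorted after compound exposure, with degron abundance counted by next-generation sequencing.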

FQCEQCGAWFTQKGNLLRHIKL [46F_47Q_49E_50Q_52G_53A_54W_55F_67L_, Q9UKT9]
log2 fold change of degron read counts [1]: -2.85 | log2 fold change of degron read counts [2]: -2.85 | log2 fold change of degron read counts [3]: -1.86 | log2 fold change of degron read counts (compound: thalidomide): -0.183

FRCDICGAHFTQKGNLLRHIKL [46F_47R_49D_50I_52G_53A_54H_55F_67L_, Q9UKT9]
log2 fold change of degron read counts [1]: -1.41 | log2 fold change of degron read counts [2]: -1.53 | log2 fold change of degron read counts [3]: 0.162 | log2 fold change of degron read counts (compound: thalidomide): -1.18

FACDVCGACFTQKGNLLRHIKL [46F_47A_49D_50V_52G_53A_54C_55F_67L_, Q9UKT9]
log2 fold change of degron read counts [1]: 1.83 | log2 fold change of degron read counts [2]: -0.406 | log2 fold change of degron read counts [3]: -0.331 | log2 fold change of degron read counts (compound: thalidomide): -2.56

FKCNVCGANFTQKGNLLRHIKL [46F_47K_49N_50V_52G_53A_54N_55F_67L_, Q9UKT9]
log2 fold change of degron read counts [1]: -2.45 | log2 fold change of degron read counts [2]: -2.95 | log2 fold change of degron read counts [3]: -3.12 | log2 fold change of degron read counts (compound: thalidomide): -2.19

FICNICGAYFTQKGNLLRHIKL [46F_47I_49N_50I_52G_53A_54Y_55F_67L_, Q9UKT9]
log2 fold change of degron read counts [1]: -1.5 | log2 fold change of degron read counts [2]: 0.102 | log2 fold change of degron read counts [3]: 1.22 | log2 fold change of degron read counts (compound: thalidomide): 0.967

FLCNVCGALFTQKGNLLRHIKL [46F_47L_49N_50V_52G_53A_54L_55F_67L_, Q9UKT9]
log2 fold change of degron read counts [1]: -2.4 | log2 fold change of degron read counts [2]: -1.93 | log2 fold change of degron read counts [3]: -0.86 | log2 fold change of degron read counts (compound: thalidomide): -0.854

FCCEICGHNFTQKGNLLRHIKL [46F_47C_49E_50I_52G_53H_54N_55F_67L_, Q9UKT9]
log2 fold change of degron read counts [1]: -3.4 | log2 fold change of degron read counts [2]: -2.63 | log2 fold change of degron read counts [3]: -3.12 | log2 fold change of degron read counts (compound: thalidomide): -2.76

FQCDQCGANFTQKGNLLRHIKL [46F_47Q_49D_50Q_52G_53A_54N_55F_67L_, Q9UKT9]
log2 fold change of degron read counts [1]: -2.74 | log2 fold change of degron read counts [2]: -1.96 | log2 fold change of degron read counts [3]: -2.34 | log2 fold change of degron read counts (compound: thalidomide): -0.263

FYCNICGAIFTQKGNLLRHIKL [46F_47Y_49N_50I_52G_53A_54I_55F_67L_, Q9UKT9]
log2 fold change of degron read counts [1]: 0.725 | log2 fold change of degron read counts [2]: 1.63 | log2 fold change of degron read counts [3]: 0.601 | log2 fold change of degron read counts (compound: thalidomide): -0.748

FHCNICGAIFTQKGNLLRHIKL [46F_47H_49N_50I_52G_53A_54I_55F_67L_, Q9UKT9]
log2 fold change of degron read counts [1]: -0.569 | log2 fold change of degron read counts [2]: 0.345 | log2 fold change of degron read counts [3]: -0.0029 | log2 fold change of degron read counts (compound: thalidomide): -0.75

FQCNICGAIFTQKGNLLRHIKL [46F_47Q_49N_50I_52G_53A_54I_55F_67L_, Q9UKT9]
log2 fold change of degron read counts [1]: -0.972 | log2 fold change of degron read counts [2]: 2.07 | log2 fold change of degron read counts [3]: 2.21 | log2 fold change of degron read counts (compound: thalidomide): 3.81

FTCPICGRYFTQKGNLLRHIKL [46F_47T_49P_50I_52G_53R_54Y_55F_67L_, Q9UKT9]
log2 fold change of degron read counts [1]: -0.651 | log2 fold change of degron read counts [2]: -0.614 | log2 fold change of degron read counts [3]: 0.487 | log2 fold change of degron read counts (compound: thalidomide): 0.782

LACNQCGFLCTQKGNLLRHIKL [46L_47A_49N_50Q_52G_53F_54L_55C_67L_, Q9UKT9]
log2 fold change of degron read counts [1]: -1.52 | log2 fold change of degron read counts [2]: -2.34 | log2 fold change of degron read counts [3]: -2.08 | log2 fold change of degron read counts (compound: thalidomide): -1.99

LYCEICGFKCTQKGNLLRHIKL [46L_47Y_49E_50I_52G_53F_54K_55C_67L_, Q9UKT9]
log2 fold change of degron read counts [1]: 3.6 | log2 fold change of degron read counts [2]: 3.16 | log2 fold change of degron read counts [3]: 1.42 | log2 fold change of degron read counts (compound: thalidomide): 1.42

LTCEICGFKCTQKGNLLRHIKL [46L_47T_49E_50I_52G_53F_54K_55C_67L_, Q9UKT9]
log2 fold change of degron read counts [1]: 0.899 | log2 fold change of degron read counts [2]: 1.56 | log2 fold change of degron read counts [3]: -0.216 | log2 fold change of degron read counts (compound: thalidomide): 2.39

LWCEICGFKCTQKGNLLRHIKL [46L_47W_49E_50I_52G_53F_54K_55C_67L_, Q9UKT9]
log2 fold change of degron read counts [1]: 3.29 | log2 fold change of degron read counts [2]: 3.25 | log2 fold change of degron read counts [3]: 1.64 | log2 fold change of degron read counts (compound: thalidomide): 1.24

LCCEICGFKCTQKGNLLRHIKL [46L_47C_49E_50I_52G_53F_54K_55C_67L_, Q9UKT9]
log2 fold change of degron read counts [1]: 2 | log2 fold change of degron read counts [2]: 1.83 | log2 fold change of degron read counts [3]: -0.183 | log2 fold change of degron read counts (compound: thalidomide): 2.48

LDCEICGFKCTQKGNLLRHIKL [46L_47D_49E_50I_52G_53F_54K_55C_67L_, Q9UKT9]
log2 fold change of degron read counts [1]: -0.859 | log2 fold change of degron read counts [2]: -1.7 | log2 fold change of degron read counts [3]: -1.79 | log2 fold change of degron read counts (compound: thalidomide): -0.369

LLCEICGFKCTQKGNLLRHIKL [46L_47L_49E_50I_52G_53F_54K_55C_67L_, Q9UKT9]
log2 fold change of degron read counts [1]: 0.0968 | log2 fold change of degron read counts [2]: -1.51 | log2 fold change of degron read counts [3]: -0.463 | log2 fold change of degron read counts (compound: thalidomide): 1.96

LICEICGFKCTQKGNLLRHIKL [46L_47I_49E_50I_52G_53F_54K_55C_67L_, Q9UKT9]
log2 fold change of degron read counts [1]: 0.236 | log2 fold change of degron read counts [2]: 1.62 | log2 fold change of degron read counts [3]: 0.617 | log2 fold change of degron read counts (compound: thalidomide): 2.72

LFCEICGFKCTQKGNLLRHIKL [46L_47F_49E_50I_52G_53F_54K_55C_67L_, Q9UKT9]
log2 fold change of degron read counts [1]: 3.22 | log2 fold change of degron read counts [2]: 3.15 | log2 fold change of degron read counts [3]: 0.657 | log2 fold change of degron read counts (compound: thalidomide): 1.64

LQCEICGFKCTQKGNLLRHIKL [46L_47Q_49E_50I_52G_53F_54K_55C_67L_, Q9UKT9]
log2 fold change of degron read counts [1]: 0.755 | log2 fold change of degron read counts [2]: 1.87 | log2 fold change of degron read counts [3]: 0.3 | log2 fold change of degron read counts (compound: thalidomide): 3.27

LSCEICGFKCTQKGNLLRHIKL [46L_47S_49E_50I_52G_53F_54K_55C_67L_, Q9UKT9]
log2 fold change of degron read counts [1]: 2.27 | log2 fold change of degron read counts [2]: 1.7 | log2 fold change of degron read counts [3]: -0.728 | log2 fold change of degron read counts (compound: thalidomide): 1.09

LACEICGFKCTQKGNLLRHIKL [46L_47A_49E_50I_52G_53F_54K_55C_67L_, Q9UKT9]
log2 fold change of degron read counts [1]: 3.4 | log2 fold change of degron read counts [2]: 1.5 | log2 fold change of degron read counts [3]: -1.07 | log2 fold change of degron read counts (compound: thalidomide): 0.917

LECEICGFKCTQKGNLLRHIKL [46L_47E_49E_50I_52G_53F_54K_55C_67L_, Q9UKT9]
log2 fold change of degron read counts [1]: -0.0668 | log2 fold change of degron read counts [2]: -1.67 | log2 fold change of degron read counts [3]: -0.528 | log2 fold change of degron read counts (compound: thalidomide): 2.53

FLCPVCGAHFTQKGNLLRHIKL [46F_47L_49P_50V_52G_53A_54H_55F_67L_, Q9UKT9]
log2 fold change of degron read counts [1]: -0.298 | log2 fold change of degron read counts [2]: -0.793 | log2 fold change of degron read counts [3]: 1.34 | log2 fold change of degron read counts (compound: thalidomide): 0.943

LVCEICGFPCTQKGNLLRHIKL [46L_47V_49E_50I_52G_53F_54P_55C_67L_, Q9UKT9]
log2 fold change of degron read counts [1]: -1.74 | log2 fold change of degron read counts [2]: -0.966 | log2 fold change of degron read counts [3]: -1.5 | log2 fold change of degron read counts (compound: thalidomide): -0.424

FVCPICGRIFTQKGNLLRHIKL [46F_47V_49P_50I_52G_53R_54I_55F_67L_, Q9UKT9]
log2 fold change of degron read counts [1]: -1.17 | log2 fold change of degron read counts [2]: -0.629 | log2 fold change of degron read counts [3]: 1.04 | log2 fold change of degron read counts (compound: thalidomide): 1.32

— the supplement of paper PMC12645437, “Orthogonal IMiD-Degron Pairs Induce Selective Protein Degradation in Cells” (ACS Chemical Biology, 2025)
